According to PMC4336329 (PLoS ONE, 2015):
Out of some 310,000 compounds screened, about 14,000 (4.5%) showed an effect of 50% or more. Effects have a minus sign here. The sample as a whole holds a higher share of strong results than the screen did.

target: human ether-à-go-go-related gene (hERG) potassium channel (human, UniProt Q12809); test: primary screen, population patch clamp on CHO cells stably expressing hERG; higher = less effect of the substance
Description: Briefly, Chinese hamster ovary (CHO) cells stably expressing the hERG channel were dislodged from tissue culture flasks and dispensed into PPC plates. […] During the recording, background leak currents were estimated by a 100 ms step to -80 mV from an initial holding potential of -70 mV and subtracted from the subsequent current measurement. The campaign was conducted in two phases using slight differences in recording protocol. In the first phase, the initial voltage pulse used a 100 ms step to -30 mV from a holding potential of -70 mV, a 2 s conditioning step to +25 mV, and a 2 s test step to -30 mV. During the second phase of the screen, the potential during the conditioning step was raised to +45 mV. In both phases of the campaign, a secondary voltage pulse was applied using the same parameters as the second phase initial pulse. The initial and secondary pulses were applied in the absence of compound, and upon application of 1 μM and 10 μM test concentrations. […]
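Note: peak tail current of the secondary pulse compared with the same well before compound.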

Sequence of human ether-à-go-go-related gene (hERG) potassium channel (Q12809 whole entry, looked up): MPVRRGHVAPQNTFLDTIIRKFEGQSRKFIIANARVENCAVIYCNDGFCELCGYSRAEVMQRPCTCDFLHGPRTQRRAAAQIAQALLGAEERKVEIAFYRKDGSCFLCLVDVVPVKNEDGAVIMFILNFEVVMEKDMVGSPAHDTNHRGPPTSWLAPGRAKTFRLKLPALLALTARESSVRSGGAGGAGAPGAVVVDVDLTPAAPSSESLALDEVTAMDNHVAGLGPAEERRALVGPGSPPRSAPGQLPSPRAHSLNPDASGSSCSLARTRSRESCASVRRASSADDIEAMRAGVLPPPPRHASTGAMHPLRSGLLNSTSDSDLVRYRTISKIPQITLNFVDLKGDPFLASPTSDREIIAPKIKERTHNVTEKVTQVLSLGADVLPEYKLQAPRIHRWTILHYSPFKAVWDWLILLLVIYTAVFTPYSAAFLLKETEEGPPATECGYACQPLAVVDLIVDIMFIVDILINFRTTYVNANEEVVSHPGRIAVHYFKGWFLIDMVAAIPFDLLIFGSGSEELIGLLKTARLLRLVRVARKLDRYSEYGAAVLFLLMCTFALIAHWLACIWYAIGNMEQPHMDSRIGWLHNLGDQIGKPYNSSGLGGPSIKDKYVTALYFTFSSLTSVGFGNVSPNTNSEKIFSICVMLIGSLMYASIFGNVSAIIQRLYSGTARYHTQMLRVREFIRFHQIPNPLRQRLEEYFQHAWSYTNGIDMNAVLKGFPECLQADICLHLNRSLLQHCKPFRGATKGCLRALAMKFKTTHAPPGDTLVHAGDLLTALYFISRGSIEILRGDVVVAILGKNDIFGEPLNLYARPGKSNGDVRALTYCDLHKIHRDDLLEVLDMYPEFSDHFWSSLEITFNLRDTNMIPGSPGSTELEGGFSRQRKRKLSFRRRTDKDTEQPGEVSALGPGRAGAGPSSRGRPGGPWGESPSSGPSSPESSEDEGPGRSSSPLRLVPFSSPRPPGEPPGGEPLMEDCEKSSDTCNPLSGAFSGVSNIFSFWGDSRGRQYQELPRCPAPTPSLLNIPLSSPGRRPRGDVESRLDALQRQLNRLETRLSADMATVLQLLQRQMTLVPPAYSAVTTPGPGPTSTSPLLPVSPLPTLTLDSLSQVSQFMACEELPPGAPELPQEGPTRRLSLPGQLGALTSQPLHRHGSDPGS

SMILES	hERG current change (%, negative = inhibition) at 10uM [%]
FC(F)(F)c1cccc(Cc2noc(CN3CCCCC3c3ccccn3)n2)c1 (centres unmarked)	-8.11
COC(=O)CSc1cc([N+](=O)[O-])cc2c1c(C1OCCO1)nn2-c1ccccc1	-5.4
C/C(=C\c1cc(C(=O)O)c(C)o1)CO	12.9
CC(C)OC(=O)c1sc2nc(-c3ccccc3)ccc2c1N	16.7
Cc1cc(C)c2c(=O)n(CC(=O)NCCCN3CCOCC3)sc2n1	11.4
COc1cc(O)c(C(CCN2CCOCC2)c2ccc(N(C)C)cc2)c(OC)c1 (centres unmarked)	7.96
CC1CC(C)CN(CCCNC(=O)c2ccc(CS(=O)(=O)Cc3cccc(Cl)c3)o2)C1 (centres unmarked)	-69.1
CN(C)S(=O)(=O)c1ccc(N2CCCC2)c(C(=O)Nc2ccccc2)c1	-23.5
Cc1ccc2c(c1)NC(=O)C(CC(=O)NCCCN1CCc3ccccc3C1)O2 (centres unmarked)	-65.7
Cc1nc(C(=O)Nc2ccc(Cl)cc2)nn1-c1ccc([N+](=O)[O-])cc1	-58.6
Cc1ccc2nc(N(CCCN(C)C)C(=O)c3ccc(S(=O)(=O)N4CCc5ccccc5C4)cc3)sc2c1.Cl	-25.3
OCc1ccccc1OCCCOc1cccc2cccnc12	-3.4
COc1ccc([C@H]2CC(=O)C=C(/C=C/c3ccc(Cl)cc3)C2)cc1	12.8
CC1CCN(CCc2nc3cc(NC(=O)COc4ccc(Cl)cc4)ccc3n2C)CC1	-74.7
Cc1ccc(CNc2ccc3c(c2)ncn3C(C)(C)C)cc1	-72.5
CCCNC(=O)NC(=O)CSc1nnc(-c2ccncc2)n1CC	11.6
O=C(NCC(c1ccco1)N1CCCCC1)c1cccc(S(=O)(=O)Nc2ccccc2Cl)c1 (centres unmarked)	-2.33
Cc1cc(C(=O)N/N=C\c2ccc(COc3ccc([N+](=O)[O-])cc3)o2)ccc1[N+](=O)[O-]	-7.77
CCOc1cc2[nH]c(=S)n(C3CCN(Cc4ccccc4)CC3)c(=O)c2cc1OCC	17.6
COc1cc(OC)cc(-c2c(-c3cccs3)c3cc(-c4cnc(OC)nc4)ccc3n2C)c1	1.57
Cn1c(SCc2cnc(-c3ccccc3)s2)nnc1C1COc2ccccc2O1 (centres unmarked)	-1.06
CC(C)(C)c1ccc(C(=O)N2CCNC(=O)C2CC(=O)Nc2ccc(F)cc2)cc1 (centres unmarked)	13.9
COc1ccc(S(=O)(=O)c2ccc(OC)c(OC)c2)cc1OC	-12.2
